FXN GAA850 act: frataxin GAA850 promoter activation | 0.56% of 360,000 active | activation, % at 6 µM | HEK293 lucGAA850 FXN promoter luciferase reporter, 24 h; percent of 10 µM SAHA response;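 active = activation above the average of all compounds screened plus 3 SD, cutoff fixed separately per campaign, cut at about 7.5% in these data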;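 note: 0% = DMSO wells and 100% = 10 µM SAHA wells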
DAX1 inh-1: DAX1 (NR0B1) inhibition, primary screen. 1.1% of 370,000 active. HEK293T StAR-luciferase reporter, SF-1/DAX-1 repression relief. inhibition, % at 6.8 µM;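 active = inhibition above the mean over all tested compounds plus 3 SD, cut at about 3.6% in these data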;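 note: 0% = DAX-1 cells with DMSO and 100% = cells lacking DAX-1 with DMSO; higher inhibition means more luminescence from relief of DAX-1 repression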
hcDAF12 agonist: H. contortus DAF-12 activation, primary screen. activation, % at 6.8 µM. HEK293 hcDAF-12 lit1-tk-luc reporter, luminescence; 0% DMSO, 100% Δ7-dafachronic acid. AID 652067. 1.4% of 370,000 active;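 active = activation above the mean of all tested compounds plus 3 SD, cut at about 5.5% in these data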;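 note: 100% = response to 3 µM Δ7-dafachronic acid high control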
hgDAF12 agonist: hgDAF-12 agonism, primary luciferase screen. HEK293 GAL4-hgDAF12 UAS-luciferase reporter, agonist luminescence; normalized to butyrate control. activation, % at 6.8 µM. 1.8% of 370,000 active. AID 687014;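 active = activation above a cutoff set at the mean of all screened compounds plus 3 SD, cut at about 10% in these data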;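 note: 0% = DMSO wells and 100% = sodium butyrate wells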
ssDAF-12 act: S. stercoralis DAF-12 activation, primary screen; HEK293 ssDAF-12/GRIP1 lit1-tk-luc reporter, luminescence; % of 3 µM dafachronic acid response; activation, % at 6.8 µM; 1% of 370,000 active;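 active = activation above the mean over all tested compounds plus 3 SD, cut at about 0.9% in these data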;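 note: 0% = DMSO-only wells and 100% = 3 µM delta7-dafachronic acid wells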
DAX1 inh-2: inhibits human nuclear receptor DAX1 | HEK293 Gal4-DAX1 luciferase reporter, luminescence | 0.99% of 340,000 active | inhibition, % at 6.75 µM | AID 504766 | P51843;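 active = inhibition above the mean over all tested compounds plus 3 SD, cut at about 4.2% in these data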;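 note: 0% = DAX1-transfected cells with DMSO and 100% = empty-vector control cells with DMSO; inhibition shows as a rise in luminescence from relieved DAX1 repression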
Target sequence (P51843 207-470 limits assumed): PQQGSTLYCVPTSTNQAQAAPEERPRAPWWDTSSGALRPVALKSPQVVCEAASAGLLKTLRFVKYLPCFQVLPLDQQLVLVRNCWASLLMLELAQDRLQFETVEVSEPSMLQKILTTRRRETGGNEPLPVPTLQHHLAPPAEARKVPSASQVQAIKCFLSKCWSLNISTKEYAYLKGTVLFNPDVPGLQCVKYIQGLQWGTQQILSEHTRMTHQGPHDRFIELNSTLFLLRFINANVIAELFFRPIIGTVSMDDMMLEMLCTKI
An asterisk follows results filed as active; / = no result given. This is a sample that favours compounds with a hit; in the whole collection about 4.5% have one here.

SMILES	FXN GAA850 act	DAX1 inh-1	hcDAF12 agonist	hgDAF12 agonist	ssDAF-12 act	DAX1 inh-2
Cc1ccc2c(c1)C1CS(=O)(=O)N(CC(C)C)CN1C2 (stereo unspecified)	/	0	-2	0	-1	/
CN1CCN(c2ccc3c(c2)OC[C@@H](Cc2ccccc2)NS3(=O)=O)CC1	/	1	0	0	-1	/
COc1cccc(CNC(=O)C2CCN(c3nc(OC)nc(OC)n3)CC2)c1	/	-1	-3	1	-1	/
CCc1ccc(S(=O)(=O)Nc2c(C)nc3nc[nH]n3c2=O)cc1	2	0	-1	-1	-1	8.0*
C=CCOc1ccc(C(=O)NC2CCCCC2)cc1	3	1	4	10*	-1	1
CC(=O)c1ccccc1NS(=O)(=O)c1ccccc1Cl	1	0	-2	12*	-1	0
COc1ccc(CCNc2cc(C)nc3c(-c4ccccc4OC)cnn23)cc1OC	0	-1	-3	-1	-1	0
COc1cccc(C(=O)N/N=C(/CCC(=O)O)c2ccccc2)c1	3	0	1	12*	-1	0
NNC(=O)c1ccccc1OCCOc1ccccc1	4	0	3	0	2.7*	3
Nn1c(SCc2cccc3ccccc23)nnc1-c1cc(-c2ccc(Cl)cc2)n[nH]1	/	-1	-3	2	-2	/
Cc1cccc(Nc2nc(-c3ccncc3)cs2)c1	7	1	3	11*	0	0
Cc1ccc(SC(=O)c2c([N+](=O)[O-])c(C)nn2C)cc1	2	0	0	-1	-1	4.5*
COC(=O)C(Cc1c[nH]c2ccccc12)NC(=O)C(=O)c1c[nH]c2ccccc12 (stereo unspecified)	-1	0	5.9*	3	0	0
CCOC(=O)[C@@H]1c2[nH]c3ccccc3c2C[C@@]2(C(=O)OC)C=CCN12	/	0	3	1	1.5*	/
CCCCN1CC(COCc2ccccc2)Oc2cccc(Sc3ccc(OC)c(OC)c3)c2S1(=O)=O (stereo unspecified)	/	4.2*	1	3	-1	/
CC(=O)NC(c1cccc(F)c1)c1nc(-c2ccccc2C)cs1 (stereo unspecified)	0	0	1	-1	-1	/
COc1ccc(CNC(=O)COC(=O)c2ccccc2OCC(=O)Nc2ccc(SC(F)F)cc2)cc1	1	1	1	2	-1	6.5*
CS(=O)(=O)c1ccc(OC[C@@H](O)CN2CCC(C(O)(c3ccccc3)c3ccccc3)CC2)cc1	/	-1	1	0	0	/
CCc1ccc(-c2nc(CS(=O)CC(=O)NC3CC3)c(C)o2)cc1 (stereo unspecified)	1	0	1	1	-1	1
COc1cccc(Nc2nc(C)nc3c2oc2ccccc23)c1	3	0	-2	3	-2	-1
CC(=O)Nc1sc2c(c1C#N)CCCC2	4	-1	-3	1	-1	-1
N#C/C(=C\C=C\c1ccccc1[N+](=O)[O-])C(=O)NCc1ccccc1	2	-2	-3	-8	-1	-1
Cc1noc(C)c1S(=O)(=O)N(CC(=O)NC(C)c1ccccc1)c1ccc(C(C)C)cc1 (stereo unspecified)	-1	0	-1	2	0	1
O=C(Cn1c(=O)[nH]c2ccsc2c1=O)NC1CCCCCC1	-3	1	0	3	-2	7.3*
O=C(Nc1sc2c(c1CN1CCOCC1)CCC2)c1ccc(F)cc1	0	0	5.9*	3	-1	-1
SMILES	FXN GAA850 act	DAX1 inh-1	hcDAF12 agonist	hgDAF12 agonist	ssDAF-12 act	DAX1 inh-2
CC(=O)N1c2ccc(S(=O)(=O)N(C)CC(=O)Nc3ccccc3C)cc2CC1C (stereo unspecified)	0	0	-2	1	0	-1
Cn1c(=O)c2nc(-c3ccccc3)c(-c3ccccc3)nc2n(C)c1=O	-4	0	0	-1	-1	4.5*
O=C(CSc1nnc(-c2ccc(Br)cc2)o1)Nc1cccc2ccccc12	3	1	0	2	-1	0
COc1cc(O)c2c(=O)cc(-c3ccccc3)oc2c1	6	2	2	0	-2	4
Cc1ccc(NC(=O)CNC(=O)Cc2cccc3ccccc23)nc1	2	0	3	2	-1	0
O=C(Nc1nc(=O)c2ccccc2s1)c1ccccc1	3	2	5	9	0	1
CN1CCN(C(=O)CCc2nc3ccccc3c(=O)[nH]2)CC1	2	0	6.0*	0	0	2
Cc1ccc2c(c1)c1nc3ccccc3nc1n2C	7	0	5.9*	5	1.9*	4.5*
COc1cccc(NC(=S)N2CCN(c3ccc([N+](=O)[O-])cc3)CC2)c1	1	0	0	2	1.1*	-1
Cc1cc(Br)ccc1SCC(=O)OCC(O)=C(C#N)c1nc2ccccc2[nH]1	3	1	4	0	-1	0
COc1ccc(NC(=O)c2c(C)nn(-c3ccccc3)c2Cl)cc1	1	0	1	2	-1	5.1*
CC1(c2ccccc2)NC(=O)N(CC(=O)NC(=O)NC2CCCC2)C1=O (stereo unspecified)	0	0	0	2	-1	0
C/C(Cc1ccccc1)=N/NC(=O)CNC(=O)C(c1ccccc1)c1ccccc1	0	0	6.0*	0	0	0
COc1cccc(/C=C/C(=O)OCC(=O)c2ccccc2)c1OC	-2	3	6.1*	13*	0	-1
O=C(Nc1nnc(SCc2ccc(F)cc2)s1)C1=COCCO1	1	4	2	4	-1	0
Cc1ccccc1Cn1nnc(-c2cccc(C(=O)O)c2)n1	1	3	4	12*	-1	-2
Cc1ccc(NC(=S)NC(=O)c2ccccc2)cc1NC(=S)NC(=O)c1ccccc1	3	1	6.2*	10	-1	1
CN(C)CCN1C(=O)c2cccc3cc([N+](=O)[O-])cc(c23)C1=O	-4	-7	6.5*	-5	0	6.9*
Cc1cccc(CCNC(=O)c2cc3ccccn3n2)c1	/	1	-2	6	-1	/
CN(CC(=O)Nc1cccc(F)c1)C(=O)c1cccc(S(=O)(=O)N2CCN(Cc3ccccc3)CC2)c1	-5	-2	-3	-3	11*	-2
O=C(NCCOc1ccccc1)c1ccccc1Cl	4	3	4	12*	0	2
CC(=O)c1cc(-c2ccc3[nH]ccc3c2)c(=O)n2c1CCC2	/	0	1	-1	-2	/
Cc1csc(C(C#N)C(=O)c2cc3ccccc3o2)n1 (stereo unspecified)	4	3.9*	4	4	-1	-1
C#CCN1CC(N(C)CCCO)CS1(=O)=O (stereo unspecified)	/	0	0	1	-2	/

Screens from PubChem BioAssay.
